The record followed here is PubChem BioAssay AID504834 (National Center for Advancing Translational Sciences (NCATS), 2011).

Hit rate of the full screen: of about 320,000 compounds, about 22,000 (6.9%) were called active. Entries that show only a call come without a potency. Not shown: some 27% with an inconclusive outcome. The sample holds actives, similar compounds and a random draw of the others, so the mix is not that of the screen. Calls come from the whole dose curve; as a rule, active = well fitted inhibition curve with a large enough effect; inconclusive = small, poorly fitted or top-dose-only effect, or another doubt; inactive = no such curve, though single readings can be large or run the other way.
Potency is the fitted concentration of half-maximal effect.

The nature of the experiment: Primary qHTS for delayed death inhibitors of the malarial parasite plastid, 96 hour incubation. The following applies: P. falciparum luciferase reporter growth; series mostly up to 28.7 µM. The method in brief:
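Luminescence readout: decreased luciferase signal marks inhibited growth of reporter-expressing P. falciparum in infected red cells (2% hematocrit, 0.05% parasitemia final), exposed to compound two generations (96 h, 37 C, 5% CO2).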
Background: Quantitative high-throughput screening tests each substance at several concentrations.
On to `O=C(NCCCn1ccnc1)C1CCCN(S(=O)(=O)c2cc(Cl)ccc2Cl)C1` (configuration not stated), for which the Potency entry is “inactive”.

In the case of `O=C(CSC(=S)N1CCOCC1)c1cc(Br)cc(Br)c1O`, the Potency entry was “inactive”.

On to `CC(C)C[C@H](NC(=O)Nc1cccc(C(F)(F)F)c1)C(=O)O`, for which the Potency entry is “inactive”.

For the compound `COc1ccccc1C1CCN(C(=S)Nc2ccc(Br)cc2)CC1`, the Potency result is “inactive”.

On to `COc1cc2c(cc1OC)C(c1ccc(C)o1)CC(=O)N2` (configuration not stated), for which the Potency is 13.1 µM (active).

Turning to `CCOC(=O)c1sc(NC(=O)CSc2nc3c(c(=O)n2-c2ccccc2)SCC3)c(C(=O)OCC)c1C`, the Potency is 3.7 µM (active).

Regarding `Cc1cc(C)cc(NC(=O)N2CCCCCCC2)c1`, the Potency result was “inactive”.

As for `CCOC(=O)c1c(NC(=S)Nc2ccccc2C)sc2c1CCC2`, the Potency entry was “inactive”.

Take `O=C(NCCCn1ccnc1)Nc1ccc(Cl)cc1Cl`: the Potency result is “inactive”.

As for `COc1ccc(CN2CC(C(=O)NC3CCCCC3)CC2=O)cc1` (configuration not stated), the Potency result is “inactive”.

Take `CC(=O)[C@@]12O[C@@H]1C[C@H]1[C@@H]3CC[C@H]4C[C@@H](O)CC[C@]4(C)[C@H]3CC[C@@]12C`: the Potency result was “inactive”.

On to `O=C(NCc1ccco1)/C(=C/c1ccco1)NC(=O)c1ccccc1`, for which the Potency entry is “inactive”.

On to `COC(=O)C1=C(Nc2ccc(C)cc2)C=C(C)C(C(=O)OC)C1c1ccc(F)cc1` (configuration not stated), for which the Potency is 11.7 µM (active).

Turning to `CCC(=O)N(CCc1ccccc1)Cc1cc2cc(C)ccc2[nH]c1=O`, the Potency result was “inactive”.

Consider `O=C(NCCc1ccccn1)c1cccnc1Oc1ccc(Cl)cc1`, for which the Potency result is “inactive”.

Regarding `CC1CCN(CC(=O)Nc2nccs2)CC1`, the Potency result was “inactive”.

Turning to `c1ccc2c(c1)CSc1sccc1C2=C1CCNCC1`, the Potency was 10.4 µM (active).

Consider `COc1cccc(S(=O)(=O)NCc2ccc(C(=O)NCc3ccccn3)cc2)c1`, for which the Potency was 2.94 µM (active).

For `CC1CC(C)CN(C(=O)COC(=O)c2ccc3ncsc3c2)C1` (configuration not stated), the Potency entry is “inactive”.

Turning to `O=C1CCN(Cc2ccc([N+](=O)[O-])cc2)CCN1[C@H](CO)Cc1ccccc1`, the Potency entry was “inactive”.

With `Cc1ccc(S(=O)(=O)NCCC(=O)Nc2ccc(C)c(Cl)c2)cc1C`, the Potency result is “inactive”.

On to `O=C(/C=C/c1ccccc1)N/C(=C/c1ccccc1)C(=O)Nc1ccccc1O`, for which the Potency result is “inactive”.

`O=C(c1cc(COc2cccc(C(F)(F)F)c2)on1)N1CCSCC1`: the Potency entry is “inactive”.

With `CC(C)(C)OC(=O)NCCCCCC(=O)N/N=C/c1coc2ccccc2c1=O`, the Potency result is “inactive”.

With `CC(=O)Oc1ccc2c(c1)C(=O)c1ccccc1C2=O`, the Potency result was “inactive”.

Regarding `Cc1cccc(N2CCN(C(=O)CCS(=O)(=O)c3ccc4c(c3)NC(=O)C(C)S4)CC2)c1C` (configuration not stated), the Potency result is “inactive”.

For `COc1c(C)c2c(c(O)c1C/C=C(\C)CCC(=O)O)C(=O)OC2`, the Potency was 1.61 µM (active).

With `NS(=O)(=O)c1ccc(CCNC(=O)NC2CCCCC2)cc1`, the Potency entry is “inactive”.

`O=C1c2ccccc2C(Nc2ccc3c(c2)OCCO3)N1Cc1ccco1` (configuration not stated): the Potency is 4.65 µM (active).

On to `COc1cc(NC(=O)C2CCN(c3cnccn3)CC2)cc(OC)c1`, for which the Potency was 2.62 µM (active).

On to `CC1CCN(CCC(=O)Nc2ccccc2)CC1`, for which the Potency entry is “inactive”.

Take `O=C(CCS(=O)(=O)c1ccc2c(c1)NC(=O)CS2)NCc1ccccc1Cl`: the Potency result was “inactive”.

For `COc1ccc(/C=C(\NC(=O)c2ccccc2)C(=O)NCCN2CCOCC2)cc1OC`, the Potency entry is “inactive”.

Regarding `O=C(NCc1ccco1)C1CCCN(S(=O)(=O)c2ccccc2)C1` (configuration not stated), the Potency result is “inactive”.

In the case of `Cc1c(C(=O)N(C)CCc2cnn(C)c2)oc2c(F)cccc12`, the Potency entry was “inactive”.

`COc1ccc(CC(=O)OC(C)C(=O)Nc2ccc(S(N)(=O)=O)cc2)cc1` (configuration not stated): the Potency entry is “inactive”.

As for `CCCc1ccc(C(=O)COC(=O)CN2C(=O)NC3(CCCCC3C)C2=O)cc1` (configuration not stated), the Potency entry is “inactive”.

As to `CC1=CCC2C(=O)N(c3cccc(C(=O)NC(C)c4ccccc4)c3)C(=O)C2C1` (configuration not stated), the Potency result was “inactive”.

`Cc1[nH][nH]c(=O)c1C(c1ccc2c(c1)OCO2)c1c(C)[nH][nH]c1=O`: the Potency result is “inactive”.

For the compound `Cc1ccc(-n2ncc3c2CC(C)(C)CC3NC(=O)Cc2c(C)noc2C)cc1` (configuration not stated), the Potency result was “inactive”.

Turning to `CN(Cc1ccccc1)C(=O)CSc1nc2ccccc2[nH]1`, the Potency result is “inactive”.

For `CC(=O)N1CCN(CC(c2ccccc2)c2ccccc2)CC1`, the Potency result was “inactive”.

Regarding `N#CCc1ccc(NC(=O)c2ccccc2C(=O)Nc2ccc(CC#N)cc2)cc1`, the Potency result is “inactive”.

Consider `Cc1ccc(C)c(S(=O)(=O)Nc2cc(C)on2)c1`, for which the Potency entry was “inactive”.

Regarding `Oc1ccc2ccccc2c1N=Nc1nccs1`, the Potency was 9.28 µM (active).

For the compound `Cn1c(N)c(C(=O)COC(=O)COc2ccc(Cl)cc2)c(=O)n(C)c1=O`, the Potency result was “inactive”.

`Cc1sc(NC(=O)C2=COCCO2)c(C#N)c1C`: the Potency result was “inactive”.

Regarding `Cc1cccc(NC(=O)c2nc[nH]c2C(=O)NCC(=O)OCc2ccccc2)c1`, the Potency entry was “inactive”.

As for `COc1ccccc1C(=O)NC(CCSC)C(=O)NNC(=O)c1csc(N2CCOCC2)n1` (configuration not stated), the Potency result was “inactive”.

For the compound `CC1C(=O)NC(=O)C1c1ccccc1` (configuration not stated), the Potency entry was “inactive”.

For the compound `COC(=O)c1ccc(C(NC(=O)OCc2ccccc2)/C(C)=C/[C@@H](C)C(=O)NCc2ccc(OC)c(OC)c2)cc1` (some centres not stated), the Potency is 11.7 µM (active).

In the case of `COc1ccc(S(=O)(=O)N2CCCC(C(=O)Nc3ccc(NC(=O)c4ccccn4)cc3)C2)cc1` (configuration not stated), the Potency result was “inactive”.

On to `Cn1c(=O)c2c(nc(SCC(=O)Nc3ccccc3N3CCCCC3)n2C)n(C)c1=O`, for which the Potency entry was “inactive”.

As to `CCc1ccc(OCC2c3cc(OC)c(OC)cc3CCN2C(C)=O)cc1` (configuration not stated), the Potency entry was “inactive”.

With `CN(C)c1ccc(NC(=O)CN2C3CCCC2CC(NC(=O)c2ccccc2)C3)cc1` (configuration not stated), the Potency entry was “inactive”.

For `Cc1nn(-c2ccccc2)c2c1C(c1ccc(F)cc1)C(C#N)=C(N)O2` (configuration not stated), the Potency result was “inactive”.

With `Cc1ccc(C(=O)NNC(=O)c2ccc3c(c2)OCCO3)cc1`, the Potency entry is “inactive”.

Regarding `Cc1ccccc1OCC(=O)Nc1nc(C)c(C(=O)N(C)C)s1`, the Potency result was “inactive”.

For `Cc1cccc(N2CC(C)Cn3c2nc2c3c(=O)n(CC(=O)OCc3ccccc3)c(=O)n2C)c1` (configuration not stated), the Potency is 11.7 µM (active).

For `O=C(COC(=O)Cc1ccccc1F)NCCc1ccccc1`, the Potency result was “inactive”.

With `O=C(c1cccc2ccccc12)N1CCN(c2ccccc2F)CC1`, the Potency result was “inactive”.

As for `CCCOc1ccc2c3c(c(=O)oc2c1OCCC)CCC3`, the Potency is 6.57 µM (active).

Take `O=C(Nc1ccccc1N1CCOCC1)c1ccncc1`: the Potency entry is “inactive”.

`COc1ccc(-c2ocnc2C(=O)Nc2ccc3c(c2)CCC3)cc1`: the Potency entry is “inactive”.

For `COc1ccc(-c2nc(CS(=O)CC(=O)NCc3ccccc3)c(C)o2)cc1OC` (configuration not stated), the Potency is 13.1 µM (active).

Regarding `Cc1cccc(C(=O)Nc2ccc(C(=O)N/N=C/c3cccc(C)n3)cc2)c1`, the Potency entry was “inactive”.

Take `CCN(CC(=O)Nc1ccccc1OC)C(=O)CC1CC2CCC1C2` (configuration not stated): the Potency result is “inactive”.
